“And” between values parts separate entries of the source, which are not always exact repeats. Equal values may be shown once. Out of some 5,500 compounds screened, about 2,000 (36%) were called active. Inconclusive results (about 18%) are left out. Rule as the data show it: active = normalized growth mostly below about 0.91 (no sharp cut-off); inconclusive = no clear call, values can overlap the other calls; inactive = mostly above about 0.92. The list shows a part of the results.
Assay: chemical genetic growth profiling, strain panel (AID 1159580);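 also: tested at 20 µM; growth read once vehicle control cultures reached saturation at 30 °C; 1 = growth at the plate median or of vehicle wells; lower values mean less growth of the strain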
Settings: S. cerevisiae deletion strains, growth OD

Measured: normalized growth

C=CCN1CC[C@]23c4c5ccc(O)c4OC2C(=O)CC[C@@]3(O)[C@H]1C5 (stereo partly specified)
inactive: locus YAL013W, strain DEP1, stronger effect = lower value 1.01 | locus YAL021C, strain ccr4, stronger effect = lower value 0.935 | locus YAL026C, strain drs2, stronger effect = lower value 0.979 | locus YAL030W, strain snc1, stronger effect = lower value 0.974 | locus YBL061C, strain skt5, stronger effect = lower value 0.978 | locus YBR009C, strain hhf1, stronger effect = lower value 0.987 | locus YBR021W, strain FUR4, stronger effect = lower value 1.01 | locus YBR023C, strain chs3, stronger effect = lower value 0.972 | locus YBR171W, strain sec66, stronger effect = lower value 0.974 | locus YBR229C, strain ROT2, stronger effect = lower value 1 | locus YBR231C, strain swc5, stronger effect = lower value 0.969 | locus YBR279W, strain paf1, stronger effect = lower value 0.955 | locus YCL011C, strain gbp2, stronger effect = lower value 0.941 | locus YCL016C, strain dcc1, stronger effect = lower value 0.986 | locus YCL029C, strain bik1, stronger effect = lower value 0.996 | locus YCL061C, strain MRC1, stronger effect = lower value 0.979 | locus YCL069W, strain vba3, stronger effect = lower value 0.946 | locus YCR088W, strain abp1, stronger effect = lower value 0.98 | locus YDL005C, strain med2, stronger effect = lower value 0.943 | locus YDL035C, strain GPR1, stronger effect = lower value 1.02 | locus YDL040C, strain nat1, stronger effect = lower value 0.967 | locus YDL074C, strain BRE1, stronger effect = lower value 1.05 | locus YDL101C, strain DUN1, stronger effect = lower value 1.02 | locus YDL134C, strain PPH21, stronger effect = lower value 1 | locus YDL185W, strain tfp1, stronger effect = lower value 1.01 | locus YDL192W, strain arf1, stronger effect = lower value 0.988 | locus YDR001C, strain nth1, stronger effect = lower value 0.971 | locus YDR069C, strain doa4, stronger effect = lower value 0.943 | locus YDR101C, strain arx1, stronger effect = lower value 0.989 | locus YDR137W, strain rgp1, stronger effect = lower value 0.959 | locus YDR150W, strain NUM1, stronger effect = lower value 1 | locus YDR159W, strain sac3, stronger effect = lower value 0.962 | locus YDR162C, strain NBP2, stronger effect = lower value 1.01 | locus YDR195W, strain ref2 0.955 | locus YDR297W, strain sur2, stronger effect = lower value 0.962 | locus YDR318W, strain mcm21, stronger effect = lower value 1 | locus YDR334W, strain swr1, stronger effect = lower value 0.95 | locus YDR335W, strain msn5, stronger effect = lower value 0.974 | locus YDR388W, stronger effect = lower value 1 | locus YDR392W, strain spt3, stronger effect = lower value 0.877 | locus YDR502C, strain sam2, stronger effect = lower value 0.984 | locus YEL003W, strain gim4, stronger effect = lower value 0.936 | locus YEL037C, strain rad23, stronger effect = lower value 0.954 | locus YEL061C, strain CIN8 (second series), stronger effect = lower value 0.962 | locus YEL061C, strain CIN8, stronger effect = lower value 1.01 | locus YER015W, strain faa2, stronger effect = lower value 0.97 | locus YER016W, strain bim1, stronger effect = lower value 0.972 | locus YER110C, stronger effect = lower value 0.992 | locus YER111C, strain swi4, stronger effect = lower value 0.97 | locus YER155C, strain BEM2 (second series), stronger effect = lower value 0.979 | locus YER155C, strain BEM2, stronger effect = lower value 1.01 | locus YER167W, strain BCK2, stronger effect = lower value 0.989 | locus YFR010W, strain ubp6, stronger effect = lower value 0.953 | locus YGL078C, strain dbp3, stronger effect = lower value 1 | locus YGL086W, strain mad1, stronger effect = lower value 0.993 | locus YGL167C, strain pmr1, stronger effect = lower value 0.961 | locus YGL173C, strain kem1, stronger effect = lower value 0.971 | locus YGL227W, strain vid30, stronger effect = lower value 0.97 | locus YGL240W, strain doc1, stronger effect = lower value 0.961 | locus YGL248W, strain PDE1, stronger effect = lower value 1.01 | locus YGL253W, strain hxk2, stronger effect = lower value 0.974 | locus YGR078C, strain PAC10, stronger effect = lower value 1.03 | locus YGR135W, strain pre9, stronger effect = lower value 0.99 | locus YGR229C, strain SMI1, stronger effect = lower value 1 | locus YGR252W, strain gcn5, stronger effect = lower value 0.997 | locus YHR013C, strain ard1, stronger effect = lower value 0.926 | locus YHR027C, strain rpn1, stronger effect = lower value 0.97 | locus YHR030C, strain SLT2, stronger effect = lower value 1 and 0.989 | locus YHR079C, strain IRE1 (second series), stronger effect = lower value 1 | locus YHR094C, strain hxt1, stronger effect = lower value 1 | locus YHR129C, strain ARP1, stronger effect = lower value 1.01 | locus YHR142W, strain chs7, stronger effect = lower value 0.946 | locus YHR200W, strain rpn10, stronger effect = lower value 0.998 | locus YIL066C, strain RNR3, stronger effect = lower value 1.01 | locus YIL073C, strain SPO22, stronger effect = lower value 1.02 | locus YIL125W, strain kgd1, stronger effect = lower value 0.997 | locus YIR030C, strain dcg1, stronger effect = lower value 0.997 | locus YJL092W, strain hpr5, stronger effect = lower value 0.957 | locus YJL095W, strain BCK1 (second series), stronger effect = lower value 0.978 | locus YJL095W, strain BCK1, stronger effect = lower value 1.02 and 1 | locus YJL115W, strain asf1, stronger effect = lower value 0.957 | locus YJL129C, strain trk1, stronger effect = lower value 0.917 | locus YJL134W, strain LCB3, stronger effect = lower value 1.01 | locus YJL154C, strain vps35, stronger effect = lower value 0.971 | locus YJL164C, strain tpk1, stronger effect = lower value 0.984 | locus YJL166W, strain qcr8, stronger effect = lower value 0.959 | locus YJL168C, strain set2, stronger effect = lower value 1 | locus YJL187C, strain SWE1 (second series), stronger effect = lower value 1.03 | locus YJL187C, strain SWE1, stronger effect = lower value 0.964 | locus YJR043C, strain POL32, stronger effect = lower value 1.03 | locus YJR066W, strain TOR1, stronger effect = lower value 0.949
